Reference: PubChem BioAssay
Activity calls are given as the source filed them.

What was measured:
[1] = test system: Plasmodium falciparum Sir2 (PF13_0152, Sir2A); experiment: pfSir2 binders on small-molecule microarrays, primary screen, biochemical, small-molecule microarray, 635 nm fluorescence (AID 1098); conditions: small-molecule microarray binding, fluorescence 635 nm; higher = more signal;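 also: score merges spot fluorescence intensity with its signal-to-noise ratio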
[2] = small-molecule microarray binders of probe aDKK1, primary screen, biochemical, biotinylated probe, 635/667 nm fluorescence (AID 1099); conditions: higher = more signal;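 also: score merges 667nm spot fluorescence with signal to noise across triplicate slides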
[3] = small-molecule microarray binders of probe aCHRDL2, primary screen, biochemical, biotinylated probe, 635/667 nm fluorescence (AID 1100); conditions: higher = more signal
[4] = splicing luciferase reporter signal modulators, primary screen, spliceosome inhibition project, cell-based, HEK293, splice +/- reporter (AID 1101); conditions: luminescence, 24 h, higher = more signal, called active from +8 up or from −8 down;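 also: HEK293 cells carrying a splicing-competent luciferase reporter gene; test concentration not given here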
[5] = target: Fibroblast growth factor 10 (Homo sapiens) (UniProt O15520); experiment: FGF10 binders on small-molecule microarrays, primary screen, biochemical, small-molecule microarray, 635 nm fluorescence (AID 1102); conditions: FGF10 binding, fluorescence 635 nm, higher = more signal
Fibroblast growth factor 10 (Homo sapiens), sequence (O15520 whole entry, looked up): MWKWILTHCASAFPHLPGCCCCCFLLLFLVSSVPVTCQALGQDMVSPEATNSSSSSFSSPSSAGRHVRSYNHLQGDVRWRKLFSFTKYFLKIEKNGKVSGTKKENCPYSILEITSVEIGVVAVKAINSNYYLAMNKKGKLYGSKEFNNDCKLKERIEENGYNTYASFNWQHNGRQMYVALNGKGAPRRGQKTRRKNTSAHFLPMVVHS

[6] = test system: glycogen synthase kinase-3 (GSK3A per assay name; protocol says GSK3B); experiment: GSK3 binders on small-molecule microarrays, primary screen, biochemical, small-molecule microarray, 635 nm fluorescence, GSK3A (AID 1103); conditions: small-molecule microarray binding, fluorescence 635 nm; higher = more signal; also: the record names both GSK3A and GSK3B
[7] = target: Epidermal growth factor receptor (Homo sapiens) (UniProt P00533); experiment: EGFR binders on small-molecule microarrays, primary screen, biochemical, small-molecule microarray, 635 nm fluorescence (AID 1104); conditions: EGFR binding, higher = more signal;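 also: score merges 667 nm emission intensity with spot signal to noise over triplicate slides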
Epidermal growth factor receptor (Homo sapiens), sequence (P00533 whole entry, looked up): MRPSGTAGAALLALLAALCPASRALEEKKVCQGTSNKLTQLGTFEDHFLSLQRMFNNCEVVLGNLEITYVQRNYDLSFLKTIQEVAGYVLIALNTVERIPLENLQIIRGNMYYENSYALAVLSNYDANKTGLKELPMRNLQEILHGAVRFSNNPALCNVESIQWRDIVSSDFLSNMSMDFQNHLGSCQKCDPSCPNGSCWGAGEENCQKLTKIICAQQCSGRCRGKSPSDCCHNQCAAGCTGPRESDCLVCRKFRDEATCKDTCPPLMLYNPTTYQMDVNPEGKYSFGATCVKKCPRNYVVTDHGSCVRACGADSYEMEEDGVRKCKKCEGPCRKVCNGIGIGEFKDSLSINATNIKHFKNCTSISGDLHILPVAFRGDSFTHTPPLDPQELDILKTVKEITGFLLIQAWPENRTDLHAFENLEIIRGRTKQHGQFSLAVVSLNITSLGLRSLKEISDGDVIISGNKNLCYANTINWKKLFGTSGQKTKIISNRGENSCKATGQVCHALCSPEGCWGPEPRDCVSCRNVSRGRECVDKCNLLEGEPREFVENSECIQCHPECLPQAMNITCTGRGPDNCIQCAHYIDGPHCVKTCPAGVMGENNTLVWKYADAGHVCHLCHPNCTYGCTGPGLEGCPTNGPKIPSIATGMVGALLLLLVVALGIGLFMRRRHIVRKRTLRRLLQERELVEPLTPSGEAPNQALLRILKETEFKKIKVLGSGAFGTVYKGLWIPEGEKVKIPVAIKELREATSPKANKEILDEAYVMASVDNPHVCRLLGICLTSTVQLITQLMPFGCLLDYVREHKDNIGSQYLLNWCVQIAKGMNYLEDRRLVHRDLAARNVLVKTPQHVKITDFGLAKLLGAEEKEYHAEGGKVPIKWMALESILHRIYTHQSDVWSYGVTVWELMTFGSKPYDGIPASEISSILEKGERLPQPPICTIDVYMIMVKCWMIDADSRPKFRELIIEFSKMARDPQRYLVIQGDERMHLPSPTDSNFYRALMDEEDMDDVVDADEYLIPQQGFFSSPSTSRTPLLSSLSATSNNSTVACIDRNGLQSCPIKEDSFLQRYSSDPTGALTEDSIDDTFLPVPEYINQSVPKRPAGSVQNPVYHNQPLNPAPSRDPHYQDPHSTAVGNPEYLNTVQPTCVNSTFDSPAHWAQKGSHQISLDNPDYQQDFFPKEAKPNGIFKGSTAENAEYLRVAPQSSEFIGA

[8] = target: Follistatin-related protein 3 (Homo sapiens) (UniProt O95633); experiment: FSTL3 binders on small-molecule microarrays, primary screen, biochemical, small-molecule microarray, 635 nm fluorescence (AID 1105); conditions: FSTL3 binding, higher = more signal;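 also: score merges emission near 667 nm and signal to noise per printed spot across three slides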
Follistatin-related protein 3 (Homo sapiens), sequence (O95633 whole entry, looked up): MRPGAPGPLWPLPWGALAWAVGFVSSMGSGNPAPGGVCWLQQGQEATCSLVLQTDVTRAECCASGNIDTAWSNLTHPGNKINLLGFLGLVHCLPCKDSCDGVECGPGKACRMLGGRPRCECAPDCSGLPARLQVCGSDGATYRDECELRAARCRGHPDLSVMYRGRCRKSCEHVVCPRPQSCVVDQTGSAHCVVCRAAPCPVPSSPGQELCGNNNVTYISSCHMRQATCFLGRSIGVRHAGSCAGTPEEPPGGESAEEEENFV

[9] = target: Dickkopf-related protein 1 (Homo sapiens) (UniProt O94907); experiment: DKK1 binders on small-molecule microarrays, primary screen, biochemical, small-molecule microarray, 635 nm fluorescence scan (AID 1106); conditions: DKK1 binding, higher = more signal;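 also: score merges emission near 667 nm with signal to noise over three replicate slides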
Dickkopf-related protein 1 (Homo sapiens), sequence (O94907 whole entry, looked up): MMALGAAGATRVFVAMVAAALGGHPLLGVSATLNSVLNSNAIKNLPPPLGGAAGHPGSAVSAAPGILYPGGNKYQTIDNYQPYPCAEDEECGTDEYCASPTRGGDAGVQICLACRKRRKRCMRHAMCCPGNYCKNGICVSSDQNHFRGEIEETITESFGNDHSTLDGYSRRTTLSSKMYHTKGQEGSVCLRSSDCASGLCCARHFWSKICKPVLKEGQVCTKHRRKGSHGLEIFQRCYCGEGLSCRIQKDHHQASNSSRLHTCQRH

[10] = test system: Inhibin beta A chain (activin A); experiment: INHBA (activin A) binders on microarrays, primary screen, biochemical, small-molecule microarray, 635 nm fluorescence scan (AID 1107); conditions: small-molecule microarray binding, higher = more signal;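 also: mouse activin A protein probed at 4.33 µg/mL on printed slides; score merges bound-protein fluorescence near 667 nm with spot signal-to-noise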
[11] = test system: Human papillomavirus type 1a protein E7 (residues 44-93); experiment: HPV1a E7 fragment binders on microarrays, primary screen, biochemical, small-molecule microarray, residues 44-93, 635 nm fluorescence (AID 1108); conditions: small-molecule microarray binding, fluorescence 635 nm; higher = more signal;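 also: E7 fragment applied at 1 µg/mL in TBST for 1 h at 4 C; score combines spot fluorescence with its signal to noise ratio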
[12] = modulators of HCV replicon luciferase signal, primary screen, HCV replication inhibitor project, Huh7 cells, luciferase reporter (AID 1109); conditions: 48 h, higher = more signal;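 also: huh7 hepatoma cells harbouring a luciferase neomycin HCV replicon reporter; luciferase luminescence as measure of HCV replicon replication; test concentration not given here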
[13] = target: Left-right determination factor 2 (Homo sapiens) (UniProt O00292); experiment: LEFTY2 binders on small-molecule microarrays, primary screen, biochemical, small-molecule microarray, 635 nm fluorescence scan (AID 1110); conditions: LEFTY2 binding, higher = more signal
Left-right determination factor 2 (Homo sapiens), sequence (O00292 whole entry, looked up): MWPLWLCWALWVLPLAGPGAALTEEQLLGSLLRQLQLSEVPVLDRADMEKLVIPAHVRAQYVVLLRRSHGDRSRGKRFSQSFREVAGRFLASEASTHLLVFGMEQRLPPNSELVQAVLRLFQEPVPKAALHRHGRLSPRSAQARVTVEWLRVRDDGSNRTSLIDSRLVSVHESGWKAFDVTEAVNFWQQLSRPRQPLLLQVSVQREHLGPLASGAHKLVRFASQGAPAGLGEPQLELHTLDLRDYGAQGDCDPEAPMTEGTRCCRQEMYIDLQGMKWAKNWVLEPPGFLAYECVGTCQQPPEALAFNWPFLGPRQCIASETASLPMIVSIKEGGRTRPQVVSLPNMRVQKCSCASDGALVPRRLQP

[14] = target: Calmodulin-1 (Homo sapiens) (UniProt P0DP23); experiment: CALM1 binders on microarrays, EGTA buffer, profiling panel, biochemical, small-molecule microarray, Cy5-labelled CALM1 (AID 1111); conditions: Cy5-CALM1 binding fluorescence, higher = more signal;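 also: labelled calmodulin applied in Tris saline Tween buffer holding calcium plus EGTA and DTT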
[15] = target: Calmodulin-1 (Homo sapiens) (UniProt P0DP23); experiment: calcium-bound CALM1 binders on microarrays, profiling panel, artefact control for SMM control-protein annotation, biochemical, small-molecule microarray, Cy5-labelled CALM1, plus calcium (AID 1112); conditions: Cy5-CALM1 binding fluorescence, higher = more signal;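 also: score merges spot fluorescence with signal to noise from triplicate slides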
[16] = small-molecule microarray binders of probe aWnt5a, primary screen, biochemical, biotinylated probe, 635/667 nm fluorescence (AID 1113); conditions: higher = more signal;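 also: score merges 667 nm fluorescence intensity with signal-to-noise per printed feature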
[17] = small-molecule microarray binders of probe aShh, primary screen, biochemical, biotinylated probe, 635/667 nm fluorescence (AID 1114); conditions: higher = more signal;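 also: probe is biotin-labelled aShh protein from a stem cell growth factor screen; measures binding of labelled protein to compounds printed on the slide; score merges feature fluorescence at 667 nm with signal-to-noise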
[18] = small-molecule microarray binders of probe aNog, primary screen, biochemical, biotinylated probe, 635/667 nm fluorescence (AID 1115); conditions: higher = more signal;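 also: probe is biotinylated aNog protein used at 0.15 µg/mL for 1 h at 4 C; z-score combines 667 nm fluorescence of each spot with its signal to noise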
[19] = target: Torsin-1A-interacting protein 1 (Homo sapiens) (UniProt Q5JTV8); experiment: LAP1 binders from COS7 cell lysate, primary screen, small-molecule microarray, 635/667 nm fluorescence (AID 1116); conditions: COS7-hLAP1 lysate binding, 635 nm fluorescence, higher = more signal
Torsin-1A-interacting protein 1 (Homo sapiens), sequence (Q5JTV8 whole entry, looked up): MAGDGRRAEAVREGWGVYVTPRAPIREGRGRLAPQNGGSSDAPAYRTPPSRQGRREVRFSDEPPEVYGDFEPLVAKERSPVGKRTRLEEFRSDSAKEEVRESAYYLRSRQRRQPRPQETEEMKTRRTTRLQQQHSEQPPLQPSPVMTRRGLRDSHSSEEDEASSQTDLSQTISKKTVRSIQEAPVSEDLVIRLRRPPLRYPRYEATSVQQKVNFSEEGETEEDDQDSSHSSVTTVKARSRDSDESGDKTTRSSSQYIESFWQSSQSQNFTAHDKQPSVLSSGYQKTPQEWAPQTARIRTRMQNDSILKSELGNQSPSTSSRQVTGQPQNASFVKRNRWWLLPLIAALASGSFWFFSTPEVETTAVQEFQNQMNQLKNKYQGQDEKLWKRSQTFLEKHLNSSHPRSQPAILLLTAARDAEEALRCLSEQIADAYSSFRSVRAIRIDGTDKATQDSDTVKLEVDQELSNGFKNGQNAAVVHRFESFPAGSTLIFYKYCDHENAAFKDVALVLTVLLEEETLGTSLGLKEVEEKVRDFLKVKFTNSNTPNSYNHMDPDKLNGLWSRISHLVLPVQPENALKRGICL

[20] = target: Alpha-bungarotoxin (Bungarus multicinctus) (UniProt P60615); experiment: alpha-bungarotoxin binders on microarray, profiling panel, artefact control for SMM control protein annotation, biochemical, small-molecule microarray, Alexa647 label, 635/667 nm fluorescence (AID 1117); conditions: alpha-BTX-A647 binding fluorescence, higher = more signal
Alpha-bungarotoxin (Bungarus multicinctus), sequence (P60615 whole entry, looked up): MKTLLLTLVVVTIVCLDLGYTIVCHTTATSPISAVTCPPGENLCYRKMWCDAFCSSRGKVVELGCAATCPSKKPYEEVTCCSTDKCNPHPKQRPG

Structure (SMILES)	composite z-score [1]	composite z-score [2]	composite z-score [3]	z-score [4]	composite z-score [5]	composite z-score [6]	composite z-score [7]	composite z-score [8]	composite z-score [9]	composite z-score [10]	composite z-score [11]	z-score [12]	composite z-score [13]	composite z-score [14]	composite z-score [15]	composite z-score [16]	composite z-score [17]	composite z-score [18]	composite z-score [19]	composite z-score [20]
CO[C@H]1O[C@H](CO)[C@@H](OC(=O)Nc2ccc3c(c2)OCO3)[C@H](OC(=O)c2cc3ccccc3[nH]2)[C@H]1OC(=O)c1cc2ccccc2[nH]1	0.787	-0.0268	-0.161	-1.87 (inactive)	0.247	-0.0406	-0.194	0.238	0.283	1.46	-0.343	-1.99	0.117	-0.418	-0.83	-0.168	-0.0709	-0.315	0.0724	0.279
O=C1C=C(c2ccccc2)C(=O)c2ccc([C@H]3Oc4ccccc4S(=O)(=O)N4CCC[C@@H]34)cc21	-0.186	-0.39	-0.6	0.781 (inactive)	-0.101	-0.191	0.496	-0.266	0.714	1.04	-1.08	-4.28	-0.272	-0.623	-0.351	-0.172	-0.117	-0.23	-0.239	-0.0257
COC(=O)[C@@]1(Cc2ccc(OC)cc2)[C@H]2c3cc(C(=O)N(C)C)n(Cc4ccc(Cl)c(C(F)(F)F)c4)c3C[C@H]2CN1C(=O)c1ccccc1	0.546	1.45	1.49	0.524 (inactive)	0.523	0.363	-0.242	0.83	-1.12	0.986	1.39	-2	-0.566	1.41	1.12	0.235	1.19	2.18	0.535	0.99
Cc1cc(C)cc(N2C(=O)CSC2c2cccc([N+](=O)[O-])c2)c1 (stereo not given)	1.13	0.94	0.398	1.07 (inactive)	1.15	1.29	0.279	1.35	0.905	-0.639	0.0826	-1.26	0.571	1.6	0.463	0.0873	0.0815	0.0373	0.516	1.7
[N-]=[N+]=NCc1ccccc1[C@H]1OC(c2ccc(OCCCO)cc2)=N[C@@]1(CCS(=O)(=O)c1ccccc1)C(=O)N1CCCCC1	1.15	1.05	1.42	-0.33 (inactive)	0.644	1.28	0.169	0.909	-0.202	1.57	-0.695	-1.11	0.651	2.25	0.735	0.16	0.385	1.15	1.22	2.96
[N-]=[N+]=NCc1ccccc1C[C@]1(C(N)=O)N=C(c2ccc(OCCCO)cc2)O[C@H]1c1ccccc1	1	0.774	0.827	-0.0612 (inactive)	0.703	0.854	-1.17	-0.188	-1.14	-0.0778	1.45	-2.07	-1.1	0.637	0.784	0.0003	0.14	0.581	2.27	0.623
C[C@]1(C(=O)NC2CC2)c2ccccc2C(=O)N(Cc2ccccc2)[C@H]1c1ccc(CO)cc1	1.13	0.432	0.951	-0.502 (inactive)	-1.01	-0.84	-1.12	-0.761	-0.594	-0.0478	-0.614	-0.582	-1.25	-0.875	-0.629	-0.148	-0.352	0.113	-0.0199	-1.02
C=C[C@@H](OC)[C@H](OC(=O)Nc1ccc(SC)cc1)c1ccc(O)c(F)c1	1.2	-0.0849	0.293	-1.17 (inactive)	0.588	0.288	-0.198	0.213	0.19	0.312	1.33	0.362	-0.374	-0.25	-0.479	-0.142	-0.0626	0.0553	0.345	1.22
